Screening data as filed in PubChem BioAssay.
PRMT1 inh – blocks human protein arginine methyltransferase 1; recombinant PRMT1, activity-based probe fluorescence polarization; inhibition, % at 2.79 µM; 370,000 compounds, 1.3% hits; AID 652257;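 active means inhibition above about 21% made by adding two undisclosed values, limit read from the data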
ALR H2O2 inh – human ALR oxidase inhibition via reduced H2O2; P55789; purified ALR, DTT oxidation, H2O2 HRP-luminol luminescence; 290,000 compounds, 3.8% hits; inhibition, % (test concentration not listed);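 active means mean replicate inhibition above about 79%, with every replicate also reaching it, limit read from the data; inconclusive means only one of the two criteria met; inactive means mean below limit and not every replicate reaching it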
Target sequence (P55789 whole entry, looked up): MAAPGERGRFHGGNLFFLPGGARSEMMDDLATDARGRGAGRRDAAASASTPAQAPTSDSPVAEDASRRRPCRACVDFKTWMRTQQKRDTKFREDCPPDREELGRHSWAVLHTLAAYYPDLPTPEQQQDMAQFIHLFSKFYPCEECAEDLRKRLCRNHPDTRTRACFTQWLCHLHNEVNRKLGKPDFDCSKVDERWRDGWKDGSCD
ABHD5-PLIN5 inh – inhibitors of human ABHD5-perilipin-5 interaction; inhibition, % at 4 µM; Q00G26+Q8WTS1; 360,000 compounds, 0.78% hits; Split G. princeps luciferase complementation, luminescence, 4 h;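 active means inhibition above the mean inhibition across every tested compound plus 3 SD, cut at about 22% in these data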;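 further: 0% = DMSO only wells and the 100% control is not disclosed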
rCAG RNA binder – r(CAG) repeat RNA binding | inhibition, % at 3 µM | 370,000 compounds, 1.3% hits | AID 651821 | TO-PRO-1 dye displacement fluorescence;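 active means inhibition above the plate cutoff, the mean of all test compounds on that plate plus 3 SD, cut at about 35% in these data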;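 further: 0% = DMSO alone and 100% = 100 µM mitoxantrone as full dye displacement; higher means more dye released from RNA so lower well fluorescence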
Rtt109 HAT inh – inhibitors of Candida albicans Rtt109/Vps75 histone acetyltransferase; 330,000 compounds, 0.16% hits; purified Rtt109/Vps75, ThioGlo CoA-SH fluorescence, 4 h; inhibition, % at 34.9 µM; Q5AAJ8;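 active means inhibition of at least 50% in every replicate; inconclusive means best replicate reaches 50% inhibition but some replicates fall short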
Target sequence (Q5AAJ8 whole entry, looked up): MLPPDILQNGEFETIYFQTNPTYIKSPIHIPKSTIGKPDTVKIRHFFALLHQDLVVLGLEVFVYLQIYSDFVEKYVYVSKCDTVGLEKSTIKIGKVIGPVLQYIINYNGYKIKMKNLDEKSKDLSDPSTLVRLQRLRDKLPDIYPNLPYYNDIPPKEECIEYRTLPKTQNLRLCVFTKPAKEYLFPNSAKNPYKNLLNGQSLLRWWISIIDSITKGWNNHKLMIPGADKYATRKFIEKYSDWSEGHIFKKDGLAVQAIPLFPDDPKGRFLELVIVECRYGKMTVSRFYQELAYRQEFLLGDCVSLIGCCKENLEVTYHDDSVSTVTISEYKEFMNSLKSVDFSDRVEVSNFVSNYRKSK
LANA-H2A inh – blocks KSHV LANA binding to histone H2A/H2B. inhibition, % (concentration not given with the values). cell-free LANA-H2A/H2B peptide, fluorescence polarization. 320,000 compounds, 0.6% hits. Q9QR71; in the data active means inhibition mostly above about 10%, no sharp cut-off; inactive means mostly below about 6.7%
PRMT1 inh conf – confirmation of human PRMT1 inhibitors | AID 687036 | recombinant His-PRMT1, activity-based probe fluorescence polarization | shares compounds with PRMT1 inh | 3,300 compounds, 42% hits | inhibition, % at 2.79 µM;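 active means mean inhibition across replicates above the hit cutoff derived for the earlier primary screen, cut at about 22% in these data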
* hit, by the source's call; ? = inconclusive; · = no result given. The list is not random: actives were taken first. Their share in the collection is about 5.9%.

SMILES	PRMT1 inh	ALR H2O2 inh	ABHD5-PLIN5 inh	rCAG RNA binder	Rtt109 HAT inh	LANA-H2A inh	PRMT1 inh conf
CCOc1ccccc1NC(=O)CSc1nc2c(c(=O)n1C)SC(C)C2 (stereo not drawn)	16.9	25.4	-3.1	1.7	5.3	-0.6	·
Oc1ccc(N2CCN(c3ncnc4sc(-c5ccccc5)cc34)CC2)cc1	32.4*	·	6.9	15.0	13.1	·	14.8
COc1ccc(CNc2ccc3c(c2)nc(C)n3C)cc1OC	-1.5	56.8	2.2	-0.1	1.5	-2.3	·
O=C(NC1=NCCS1)c1csc2ccccc12	27.1*	98.5*	-1.3	7.3	-13.7	0.4	8.6
COC(=O)C1=CN(c2ccc(OC)cc2OC)C(N)=C(C#N)C1c1ccccc1F (stereo not drawn)	-0.7	·	2.1	7.6	·	·	·
COCCSc1nnc(NC(=O)CSc2ccccc2)s1	-1.7	-14.0	-10.7	4.1	·	-4.1	·
Cc1cc(C(=O)c2ccccc2)cc(C)c1O	-2.4	·	6.9	0.9	-1.4	·	·
CCOc1ccc(OCC)c(NC(=O)C2C3C=CC(O3)C2C(=O)O)c1 (stereo not drawn)	2.1	·	-1.2	3.4	·	·	·
NS(=O)(=O)c1ccc(NC(=S)NCc2ccco2)cc1	26.9*	0.2	-1.0	-1.6	10.7	1.7	9.6
Cc1cnc(NC(=O)CSc2nnc(COc3c(C)cccc3C)o2)s1	38.3*	-1.9	-44.7	6.3	-1.4	0.3	-4.6
O=C1/C(=C\c2cccnc2)Sc2ccccc21	30.8*	4.0	18.8	3.4	2.9	-1.1	3.7
C#CCNC(=O)C[C@H]1C(=O)N(CC=C)C2=CCCC[C@@]21C(=O)OCC	0.4	·	·	3.2	·	·	·
CCN(CC)C1CC(=O)N(c2cccc(Cl)c2)C1=O (stereo not drawn)	34.4*	·	1.6	4.5	4.9	-5.8	28.7*
CCCNC(=O)C1(C)CCCN(Cc2cc(-c3ccccc3)nn2C)C1 (stereo not drawn)	1.4	·	-14.4	1.1	·	·	·
CCN(C(=O)CN1CCN(c2ccc(O)cc2)CC1)c1c(N)n(Cc2ccccc2)c(=O)[nH]c1=O	27.5*	·	6.7	7.2	-14.9	-1.4	9.4
CCCCN(C=O)c1c(CC)nc2c(OCc3ccc(Cl)cc3)cccn12	0.0	·	5.5	1.4	·	·	·
N#Cc1cc2c(nc1SCc1ccncc1)CCC2	37.5*	1.5	-8.1	4.1	-9.4	-4.6	13.4
CCOC(=O)C1=C(CSc2nc3c(cc2C#N)CCC3)OC(N)=C(C#N)C1c1ccccc1 (stereo not drawn)	46.1*	10.9	-12.9	12.8	-4.6	7.8	3.5
Cc1ccc(S(=O)(=O)N2CCN=C2SCc2ccccc2)cc1	-1.1	-4.6	-2.5	-4.1	7.2	-2.3	·
CC(=O)Nc1ccc(-c2ccnc3c2CC(C(=O)Nc2cccc(N(C)C)c2)O3)cc1 (stereo not drawn)	1.3	·	6.9	2.4	·	·	·
C=CCN1C(=O)[C@H](CC(=O)N2CCSCC2)[C@@]2(C(=O)OCC)CCCC=C12	-3.0	·	·	0.7	·	·	·
COc1ccc(NC(=S)NNS(=O)(=O)c2ccc3ccccc3c2)c(OC)c1	26.9*	-15.8	-21.0	13.9	4.4	-1.1	13.0
NS(=O)(=O)c1ccc(NC(=S)NC2CCCC2)cc1	34.3*	7.9	-1.8	-0.2	3.1	-5.1	19.5
CCC(=O)Oc1ccc2c(c1)O/C(=C\c1ccco1)C2=O	63.4*	13.7	14.7	-7.6	-90.0	6.9	19.7
Cc1ccc(Cl)cc1NS(=O)(=O)c1ccccc1	-2.7	·	3.2	4.2	-3.2	·	·
SMILES	PRMT1 inh	ALR H2O2 inh	ABHD5-PLIN5 inh	rCAG RNA binder	Rtt109 HAT inh	LANA-H2A inh	PRMT1 inh conf
COc1ccc(N2C(=O)CC(Sc3nnc(-c4ccccc4F)n3C)C2=O)cc1 (stereo not drawn)	35.7*	-0.1	-1.8	1.9	-4.5	-1.0	48.3*
CN(C)c1ccc(NC(=O)Nc2ccc3c(c2)c(=O)n(C)n3Cc2ccc(Cl)cc2)cc1	14.6	·	19.4	10.1	·	·	·
CSc1ncccc1C(=O)OCC(=O)NC1CC1	3.8	·	7.2	0.9	-10.7	·	·
O=C1C2C3C=CC(O3)C2C(=O)N1Cc1ccncc1 (stereo not drawn)	42.8*	·	7.7	0.7	3.0	·	-0.1
CC(=O)Nc1ccc(S(=O)(=O)NCCSCc2ccco2)cc1	27.8*	-28.8	3.4	15.3	-7.5	-0.3	61.4*
O=C(Cn1cc(F)c(=O)[nH]c1=O)c1ccco1	2.0	·	-9.2	-1.0	·	·	·
CN1C2=N[C@@H](c3ccc4c(c3)OCO4)CC(=O)N2/C(=C\c2ccccc2)[C@H]1c1ccccc1	1.1	·	·	·	·	·	·
Nc1c(C(=O)Nc2ccc(Cl)cc2)sc2nc(N3CCOCC3)c3c(c12)CCCC3	30.2*	2.1	-0.5	13.7	5.6	3.5	46.0*
COc1ccc(CNC(=O)C2CCN(S(=O)(=O)c3ccc4nc5c(c(C(=O)O)c4c3)CC(C)CC5)CC2)cc1 (stereo not drawn)	-0.9	-0.1	7.1	33.4	-3.3	-2.3	·
COC(=O)c1ccccc1NC(=O)N1CSC[C@H]1C(=O)OC	30.3*	-1.9	0.0	-0.1	-16.5	1.5	47.6*
COc1ccc(-c2ccc3c(n2)CCCN3S(=O)(=O)c2c(C)noc2C)cc1	5.8	·	·	5.0	·	·	·
O=C(O)C1CSC(c2coc3ccccc3c2=O)N1 (stereo not drawn)	51.1*	98.7*	-20.7	8.2	-3.1	2.8	35.2*
CN(C)C(=O)c1ccc(SC(=S)NCc2ccccc2)cc1	58.6*	·	-18.8	1.9	·	·	69.5*
Cn1c(=O)c2cc(NC(=S)NCc3ccccc3F)ccc2n1Cc1cccc(C(F)(F)F)c1	2.5	·	1.8	2.8	·	·	·
Cc1ccc2c(c1)[C@H]1[C@H](CO2)[C@H](c2ccccc2)[C@]2(C)C(=O)N(Cc3ccc(Cl)cc3)CC(=O)N12	-3.3	8.2	1.1	5.0	2.8	-1.9	·
O=C(O)CSC1CC(=O)N(c2ccc(Cl)c(Cl)c2)C1=O (stereo not drawn)	48.2*	97.5*	-1.0	10.3	-14.5	-0.6	36.2*
Cc1nnc(SC2CC(=O)N(c3ccccc3)C2=O)s1 (stereo not drawn)	78.3*	15.6	-0.4	-1.4	99.6*	4.1	70.0*
COc1cccc(NC(=O)c2sc3nc(N4CCOCC4)c4c(c3c2N)CCCC4)c1	32.5*	-1.9	-1.5	12.6	3.6	3.1	8.1
O=C(CCSc1ccc(Cl)cc1)c1ccco1	40.7*	48.1	1.0	-2.4	7.3	-0.5	66.3*
CCOC(=O)C1=CCN(S(=O)(=O)c2ccccc2C)C1c1ccc(Br)cc1 (stereo not drawn)	4.0	·	0.4	-1.1	·	·	·
C1=C(c2ccc(-c3ccccc3)cc2)Nc2ncnn2C1c1ccco1 (stereo not drawn)	38.6*	·	-2.6	-10.1	-41.9	·	21.8*
O=C(CSc1nccc(=O)[nH]1)Nc1cccc(S(=O)(=O)N2CCOCC2)c1	45.0*	-23.1	-2.5	5.7	-9.5	1.3	31.7*
